# Compounds with a hit are over-represented: about 0.33% of the library has one in this group of screens.
# FXIIa inh = blocks human coagulation factor XIIa activity | P00748 | purified human FXIIa, AMC substrate fluorescence, 2 h | hit rate 0.2% among 33,000 | inhibition, % at 10 µM; in the data active = inhibition above about 30%;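 note: 0% = enzyme with vehicle only and 100% = no enzyme blank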
# FXIa inh = inhibitors of human coagulation factor XIa | purified human FXIa, fluorogenic AMC substrate cleavage | hit rate 0.3% among 33,000 | inhibition, % at 10 µM | P03951;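 active = inhibition above 40% in the primary screen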;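 note: 0% = enzyme without compound and 100% = blank wells lacking enzyme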
# Active calls of the source: *.
SMILES,FXIIa inh,FXIa inh
CC(=O)Nc1ccccc1Nc1cc(C#N)c(C#N)cc1[N+](=O)[O-],6,-10
CCC1CC2CC(NC(C)=O)C1C2 (stereo not given),4,47*
Cc1cc(NC(=O)c2cccc(F)c2)ncc1NC(=O)c1ccco1,5,-2
O=C(Nc1nc2n(n1)C(c1ccccc1)C=C(c1ccccc1)N2)c1ccco1 (stereo not given),25,1
CCCC1CCc2c(sc(N)c2C(N)=O)C1 (stereo not given),7,52*
COc1ccccc1C(c1nnnn1CCc1ccccc1)N1CCCCCC1 (stereo not given),3,-1
CCOC(=O)COc1ccc(S(=O)(=O)Nc2ccc(C)cc2)cc1,11,2
O=C(Oc1ccc(Cl)c2cccnc12)c1ccco1,37*,7
Cc1cccc(OCc2nc(C)cc(=O)[nH]2)c1,3,-2
Cc1cc(NC(=O)CCNS(=O)(=O)c2cc(Br)cnc2N)ccc1Br,7,-5
COC(=O)c1cc(CN2CCN(c3ccccc3C)CC2)ccc1O,3,10
O=C(c1cccc2ccccc12)n1nnc2ccccc21,27,48*
COc1ccc(S(=O)(=O)N(C)CC(=O)NCc2cccnc2)cc1Cl,9,8
CCOc1ccc(S(=O)(=O)NCc2ccc(OC)cc2)c2cccnc12,9,62*
CCn1c(=O)n(-c2ccc(Cl)cc2)c(=O)c2c3c(sc21)COC(C)(C)C3,4,-4
COc1ccc2c(c1)CCc1c(C(=O)Nc3c(C)nn(Cc4ccccc4)c3C)noc1-2,-9,29
Cc1cc(C)nc(Sc2ncnc3sc4c(c23)CCC4)n1,-19,29
Cc1cc(NC(=O)C(C)C)ncc1NC(=O)Cc1ccccc1,38*,1
O=C(O)Cn1c(SCc2cccc3ccccc23)nc2ccccc21,4,-1
CCOc1ccccc1OC(=O)c1ccco1,5,4
Cn1c(SCCCC(=O)c2ccc(Br)cc2)nnc1-c1ccncc1,2,-2
Cc1cc(=O)[nH]c(-n2[nH]c(C)cc2=O)n1,3,48*
